Experimental data from PubChem BioAssay (Tox21).
Values joined by “and” are separate entries in the source; they are usually repeats but may differ in a detail not shown here. Identical values can stand only once. Records with an inconclusive call do not appear. More than one record can exist for a structure, and the calls need not agree. Active and inactive are the calls of the source. Unless noted, calls follow the shape of the dose curve; as a rule, active = well fitted curve in the direction sought with a large enough effect in the repeat runs; inconclusive = weak or mixed curves; inactive = no such curve, though single readings can be large; an effect the other way counts as inactive or inconclusive.

Columns and labels:
[1] = qHTS assay to identify small molecule agonists of the hypoxia (HIF-1) signaling pathway - cell viability counter screen (AID 1224844; calls by dose curve; also: nearly all actives have a fitted effect of over 50% in size; also: potency is read from the fitted curve at half-maximal effect)
Procedure, shortened: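 Cytotoxicity was measured in parallel with the HRE-driven beta-lactamase readout: after 17 hrs of compound exposure at 37C, HRE-bla ME-180 cells received CellTiter-Glo and luminescence was recorded 30 min later.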

[2] = qHTS assay to identify small molecule antagonists of the estrogen related receptor (ERR) signaling pathway from Tox21 library (AID 1224848); also: nearly all actives have a fitted effect of over 50% in size; also: potency is read from the fitted curve at half-maximal effect
Procedure, shortened: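 First, 2,000 ERR cells per well were plated and held 6 h at 37 C/5% CO2. Next, compounds in DMSO were pinned in and left 18 h at 37 C. Finally, ONE-Glo was added and luminescence read after 30 min at room temperature.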

[3] = qHTS assay to identify small molecule agonists of the estrogen related receptor (ERR) signaling pathway from Tox21 library (AID 1224849; calls by dose curve; also: nearly all actives have a fitted effect of over 15% in size); conditions: ERR reporter cell line, ONE-Glo luciferase, 18 h; at 92.4 µM (top of the series) unless noted
Procedure, shortened: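 Cells carrying the ERR reporter were plated and allowed to settle for 6 h, exposed to library compounds for 18 h at 37 C, then lysed with ONE-Glo and luminescence measured.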

[4] = qHTS RealTime-Glo MT Cell Viability Assay in HepG2 cells - 24 hour (AID 1224867); also: nearly all actives have a fitted effect of over 50% in size; also: potency is read from the fitted curve at half-maximal effect
Procedure, shortened: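 HepG2 cells (600/well) were dispensed with RealTime-Glo reagents, incubated 5 h at 37 °C, then treated with compounds in DMSO for up to 40 h. Nonlytic NanoLuc luminescence reflecting viable cells was read at each stated time point.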

[5] = A CellTox Green Cytotoxicity Assay to monitor cytotoxicity in HEK293 cells - 0 hour (AID 1224869); also: nearly all actives have a fitted effect of over 50% in size
Procedure, shortened: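 Cells (HEK293, 600/well) and dye reagent are dispensed together. After 5 h at 37 C, 23 nL compound is pinned in. Plates stay at 37 C for 40 h with fluorescence read at 0h, 8h, 16h, 24h, 32h and 40h.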

[6] = qHTS RealTime-Glo MT Cell Viability Assay in HepG2 cells - 40 hour (AID 1224870); also: nearly all actives have a fitted effect of over 50% in size
Procedure, shortened: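 HepG2 cells mixed with RealTime-Glo MT reagents (NanoLuc plus cell-permeant prosubstrate) were seeded at 600 cells/well, incubated 5 h at 37 C/5% CO2, then pinned with compounds in DMSO; nonlytic luminescence tracked viability during 40 h treatment.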

[7] = qHTS assay to identify small molecule agonists of H2AX (AID 1224845; active = well fitted activation curve with a large enough effect in the signal ratio in the repeat runs, not every such curve was filed as active; the % refers to the signal ratio)
Procedure, shortened: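 Wild-type CHO-K1 cells plated overnight, then exposed 3 hr at 37C to compounds at 15 concentrations (0.76% DMSO). Lysed, then HTRF anti-pH2AX(S139)-cryptate/anti-H2AX-d2 detection after 24 hr at room temperature; emissions 665 and 620 nm.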

[8] = qHTS assay to identify small molecule agonists of the hypoxia (HIF-1) signaling pathway (AID 1224846; active = well fitted activation curve with a large enough effect in the signal ratio in the repeat runs, not every such curve was filed as active; the % refers to the signal ratio)
Procedure, shortened: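 Compounds from the Tox21 10K library, dissolved in DMSO, are tested for induction of a hypoxia response element–controlled beta-lactamase reporter in ME-180 cells. Exposure lasts 17 hrs at 37C after a 5 hr settling period, followed by CCF4-AM FRET substrate.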

[9] = qHTS assay to identify small molecule agonists of H2AX - cell viability counter screen (AID 1224847; calls by dose curve; also: nearly all actives have a fitted effect of over 30% in size; also: potency is read from the fitted curve at half-maximal effect; as to activity change, negative = cytotoxicity: top concentration of the series differs between compounds)
Procedure, shortened: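 Cells plated first: CHO-K1, 1000 per well in 10% FBS medium, incubated overnight at 37C. Then 15-point compound titration added (final DMSO 0.76%) for 3 hr. Finally CellTiter-Glo added and luminescence read.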

[10] = qHTS RealTime-Glo MT Cell Viability Assay in HEK293 cells - 32 hour (AID 1224868)
Procedure, shortened: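 HEK293 cells seeded with NanoLuc/prosubstrate reagent, rested 5 h at 37 C, then dosed and kept at 37 C up to 40 h. Nonlytic real-time luminescence from viable cells read at 0, 8, 16, 24, 32 and 40 h.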
% is scaled to controls: 0 for no effect and ±100 for the full control effect.

CCOC(=O)C(SP(=S)(OC)OC)c1ccccc1 (stereo unspecified)
inactive: Potency [1] | Potency [2] | activity change, positive = activation [3] -11.8% | Potency [4] | outcome [5] | Potency [6]

O=C(O)C(F)(F)C(F)(F)C(F)(F)C(F)(F)C(F)(F)C(F)(F)F
inactive: outcome [7] | outcome [8] | Potency [9] | Potency [4] | Potency [10] | outcome [5] | Potency [6]

CCC(=O)OC1(c2ccccc2)CCN(C)CC1
inactive: Potency [1] | outcome [7] | Potency [9] | Potency [4] | Potency [10] | outcome [5] | Potency [6]

C=C(Cl)CSC(=S)N(CC)CC
inactive: Potency [1] | outcome [8] | Potency [9] | Potency [4] | Potency [10] | outcome [5] | Potency [6]

O=c1[nH]c2ccccc2n1C1CCNCC1
inactive: Potency [1] | outcome [7] | Potency [9] | Potency [4] | Potency [10] | outcome [5] | Potency [6]

C[C@H]1CCCC(=O)CCC/C=C/c2cc(O)cc(O)c2C(=O)O1
inactive: Potency [1] | outcome [7] | Potency [4] | outcome [5]
86.5 µM (active) and inactive: Potency [9]

CCCOc1nn(C(=O)NS(=O)(=O)c2ccccc2C(=O)OC)c(=O)n1C
inactive: Potency [1] | outcome [7] | Potency [9] | Potency [4] | outcome [5]

CCC1(c2cccc(O)c2)CCCCN(C)C1 (stereo unspecified)
inactive: Potency [1] | outcome [7] | Potency [9] | Potency [4] | Potency [10] | outcome [5] | Potency [6]

CCOP(=S)(OCC)SCCl
inactive: Potency [1] | Potency [9] | Potency [4] | outcome [5] | Potency [6]

N[C@@H](Cc1ccc(Oc2cc(I)c(O)c(I)c2)c(I)c1)C(=O)O
inactive: Potency [1] | outcome [7] | Potency [9] | Potency [4] | Potency [10] | outcome [5] | Potency [6]

Brc1c(Br)c(Br)c(Br)c(Br)c1Br
inactive: activity change, negative = cytotoxicity [1] -35.3% [at 6.97 µM] | activation [8] -0.641% [at 7.01 µM] | activity change, negative = cytotoxicity [9] -1.61% [at 14 µM] | activity change, negative = cytotoxicity [4] -11.6% [at 6.97 µM] | activity change, negative = cytotoxic [6] -3.64% [at 6.97 µM]

CC(C)(N)Cc1ccc(Cl)cc1
inactive: Potency [1] | outcome [8] | Potency [9] | Potency [4] | Potency [10] | Potency [6]

O=C1C2CC=CCC2C(=O)N1SC(Cl)(Cl)Cl (stereo unspecified)
inactive and 24.1 µM (active): Potency [4]
active: Potency [1] 6.07 µM
inactive and 30.1 µM (active): Potency [2]
inactive: activity change, positive = activation [3] -8.8% and -75.3% | outcome [5]

N[C@@H]1C[C@H]1c1ccccc1
inactive: Potency [1] | outcome [7] | Potency [9] | Potency [4] | Potency [6]

CC1N=C(N)OC1c1ccccc1 (stereo unspecified)
inactive: Potency [1] | outcome [7] | Potency [9] | Potency [4] | Potency [10] | outcome [5] | Potency [6]

CN(C)CCc1c[nH]c2cccc(OP(=O)(O)O)c12
inactive: Potency [1] | outcome [7] | Potency [9] | Potency [4] | Potency [6]

COC(=O)[C@@H](N)CCCN/C(N)=N/[N+](=O)[O-]
inactive: Potency [1] | outcome [7] | Potency [9] | Potency [4] | Potency [10] | outcome [5] | Potency [6]

O=C(Cl)C(Cl)(Cl)Cl
inactive: outcome [7] | outcome [8] | Potency [9] | Potency [4] | outcome [5]

CC1NCCOC1c1ccccc1 (stereo unspecified)
inactive: Potency [1] | outcome [8] | Potency [9] | Potency [2] | Potency [4] | Potency [10] | outcome [5] | Potency [6]

Clc1ccc(C(Cl)(Cl)Cl)cn1
inactive: outcome [7] | outcome [8] | Potency [9] | Potency [4] | Potency [10] | outcome [5] | Potency [6]

CCOC(=O)c1ncn2c1CN(C)C(=O)c1c(I)cccc1-2
inactive: Potency [1] | outcome [7] | Potency [9] | Potency [4] | Potency [10] | outcome [5] | Potency [6]

O=C(Cl)CCl
inactive: Potency [1] | outcome [7] | Potency [9] | Potency [4] | Potency [10] | outcome [5] | Potency [6]

COP(=O)(O)OC
inactive: Potency [1] | outcome [7] | Potency [9] | Potency [4] | Potency [10] | outcome [5] | Potency [6]

CCNc1nc(Cl)nc(NC(C)(C)C)n1
inactive: Potency [1] | outcome [7] | Potency [9] | Potency [4] | Potency [10] | outcome [5] | Potency [6]
